± gives the standard deviation of the averaged measurements.
Assays:
Experiment in all cases: relative enzymatic activity vs untreated control (fraction); higher = less inhibition
Details in all cases: 100 µM; incubation time: 2 h at 37 C
DNA gyrase = test system: DNA gyrase
Experimental: (§1)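 In vitro enzymatic inhibition assays (ProFoldin kits) for 12 purified essential E. coli enzymes or complexes, each treated with 218 active antibacterial compounds at 100 µM for 2 h at 37°C. Read-outs were fluorescence or absorbance (phosphate detection, dye binding), converted to activity via standard curves and expressed relative to untreated DMSO controls.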

DNA helicase = DNA helicase (UniProt P0ACB1)
DNA helicase, sequence (P0ACB1 whole entry): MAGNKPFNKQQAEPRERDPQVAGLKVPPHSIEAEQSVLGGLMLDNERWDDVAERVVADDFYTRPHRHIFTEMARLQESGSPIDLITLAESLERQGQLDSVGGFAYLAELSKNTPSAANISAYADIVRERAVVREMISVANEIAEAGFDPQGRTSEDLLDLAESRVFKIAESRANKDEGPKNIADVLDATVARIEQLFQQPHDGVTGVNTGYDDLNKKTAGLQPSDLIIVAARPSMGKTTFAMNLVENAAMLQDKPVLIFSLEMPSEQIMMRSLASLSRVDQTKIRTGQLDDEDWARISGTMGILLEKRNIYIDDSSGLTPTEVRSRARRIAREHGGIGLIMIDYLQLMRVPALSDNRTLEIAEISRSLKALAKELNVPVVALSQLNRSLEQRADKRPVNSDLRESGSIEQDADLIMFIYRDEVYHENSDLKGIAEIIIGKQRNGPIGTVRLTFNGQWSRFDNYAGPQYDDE
Experimental: as §1

DNA ligase = DNA ligase (UniProt B1XA82)
DNA ligase, sequence (B1XA82 whole entry): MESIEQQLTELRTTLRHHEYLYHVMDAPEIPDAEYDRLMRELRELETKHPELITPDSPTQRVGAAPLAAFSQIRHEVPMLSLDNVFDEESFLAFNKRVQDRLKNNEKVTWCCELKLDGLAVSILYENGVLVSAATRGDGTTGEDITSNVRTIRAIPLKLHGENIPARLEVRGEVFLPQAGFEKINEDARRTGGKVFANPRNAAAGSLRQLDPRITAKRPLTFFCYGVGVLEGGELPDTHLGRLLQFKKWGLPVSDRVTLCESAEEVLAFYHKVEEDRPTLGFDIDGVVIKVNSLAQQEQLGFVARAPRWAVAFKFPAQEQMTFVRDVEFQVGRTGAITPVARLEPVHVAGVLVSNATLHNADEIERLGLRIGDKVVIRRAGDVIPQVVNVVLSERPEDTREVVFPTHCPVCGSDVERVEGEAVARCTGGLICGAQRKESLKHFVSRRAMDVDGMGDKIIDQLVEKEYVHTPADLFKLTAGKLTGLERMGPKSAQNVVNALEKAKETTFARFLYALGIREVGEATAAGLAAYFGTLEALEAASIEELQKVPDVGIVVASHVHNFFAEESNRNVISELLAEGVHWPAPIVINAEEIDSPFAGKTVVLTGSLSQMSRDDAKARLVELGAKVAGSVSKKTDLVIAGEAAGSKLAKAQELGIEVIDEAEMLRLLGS
Experimental: as §1

DNA polymerase = DNA polymerase (UniProt P10443)
DNA polymerase, sequence (P10443 whole entry): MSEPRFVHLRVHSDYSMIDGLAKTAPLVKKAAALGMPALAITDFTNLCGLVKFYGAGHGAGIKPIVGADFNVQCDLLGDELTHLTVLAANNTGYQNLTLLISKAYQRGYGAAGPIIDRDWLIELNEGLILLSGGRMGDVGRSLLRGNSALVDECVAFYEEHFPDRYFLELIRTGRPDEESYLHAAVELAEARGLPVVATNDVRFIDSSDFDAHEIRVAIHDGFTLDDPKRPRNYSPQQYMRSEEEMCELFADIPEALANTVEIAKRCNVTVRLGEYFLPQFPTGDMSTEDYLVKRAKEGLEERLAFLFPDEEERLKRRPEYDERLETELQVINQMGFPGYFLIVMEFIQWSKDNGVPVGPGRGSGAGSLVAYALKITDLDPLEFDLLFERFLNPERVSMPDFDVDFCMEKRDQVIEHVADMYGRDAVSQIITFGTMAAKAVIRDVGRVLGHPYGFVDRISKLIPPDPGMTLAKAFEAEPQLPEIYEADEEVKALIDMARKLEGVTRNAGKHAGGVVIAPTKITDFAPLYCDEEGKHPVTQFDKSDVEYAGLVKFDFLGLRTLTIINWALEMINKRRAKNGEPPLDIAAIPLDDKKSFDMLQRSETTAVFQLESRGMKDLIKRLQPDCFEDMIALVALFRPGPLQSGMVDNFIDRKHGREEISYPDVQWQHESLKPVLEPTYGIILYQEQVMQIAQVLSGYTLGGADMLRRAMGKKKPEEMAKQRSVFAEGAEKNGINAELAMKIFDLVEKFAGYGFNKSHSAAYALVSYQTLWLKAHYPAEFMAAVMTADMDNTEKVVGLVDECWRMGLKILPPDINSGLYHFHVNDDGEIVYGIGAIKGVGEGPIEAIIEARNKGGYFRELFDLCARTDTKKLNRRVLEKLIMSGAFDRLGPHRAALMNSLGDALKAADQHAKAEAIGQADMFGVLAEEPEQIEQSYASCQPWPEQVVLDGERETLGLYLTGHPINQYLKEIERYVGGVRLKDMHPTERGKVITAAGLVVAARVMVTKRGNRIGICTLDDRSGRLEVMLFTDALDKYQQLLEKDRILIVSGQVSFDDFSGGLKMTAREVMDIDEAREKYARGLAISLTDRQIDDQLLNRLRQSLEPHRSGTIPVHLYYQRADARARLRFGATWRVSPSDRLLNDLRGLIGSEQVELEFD
Experimental: as §1

DNA primase = DNA primase (UniProt P0ABS7)
DNA primase, sequence (P0ABS7 whole entry): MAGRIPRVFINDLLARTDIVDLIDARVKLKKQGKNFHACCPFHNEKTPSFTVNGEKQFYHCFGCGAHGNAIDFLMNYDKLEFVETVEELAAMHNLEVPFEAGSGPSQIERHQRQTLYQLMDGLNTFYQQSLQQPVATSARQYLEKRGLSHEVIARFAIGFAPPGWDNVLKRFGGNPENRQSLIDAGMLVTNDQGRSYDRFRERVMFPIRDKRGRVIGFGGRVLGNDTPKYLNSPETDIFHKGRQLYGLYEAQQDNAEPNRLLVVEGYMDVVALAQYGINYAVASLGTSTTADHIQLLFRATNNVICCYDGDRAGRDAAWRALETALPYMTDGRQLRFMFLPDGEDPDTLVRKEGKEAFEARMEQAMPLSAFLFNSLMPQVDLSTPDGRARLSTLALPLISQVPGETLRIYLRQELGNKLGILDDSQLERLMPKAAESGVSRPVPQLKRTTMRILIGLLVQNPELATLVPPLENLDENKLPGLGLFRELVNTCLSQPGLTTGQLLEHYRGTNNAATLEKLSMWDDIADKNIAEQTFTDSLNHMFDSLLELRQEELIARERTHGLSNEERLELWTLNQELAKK
Experimental: as §1

GlmU = GlmU (UniProt A7ZTU1)
GlmU, sequence (A7ZTU1 whole entry, looked up): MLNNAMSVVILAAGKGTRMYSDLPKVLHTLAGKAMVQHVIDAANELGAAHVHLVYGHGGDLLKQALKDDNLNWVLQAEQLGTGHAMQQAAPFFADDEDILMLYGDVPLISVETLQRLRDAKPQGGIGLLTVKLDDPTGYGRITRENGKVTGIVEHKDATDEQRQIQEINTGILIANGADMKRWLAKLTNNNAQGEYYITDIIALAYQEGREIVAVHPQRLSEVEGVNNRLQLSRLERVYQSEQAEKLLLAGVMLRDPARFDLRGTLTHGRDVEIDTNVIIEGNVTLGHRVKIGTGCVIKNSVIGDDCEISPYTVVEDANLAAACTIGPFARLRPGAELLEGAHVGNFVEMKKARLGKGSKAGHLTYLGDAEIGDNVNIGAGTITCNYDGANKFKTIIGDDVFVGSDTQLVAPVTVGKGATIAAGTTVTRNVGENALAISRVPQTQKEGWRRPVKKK
Experimental: as §1

Guanlyate kinase = Guanlyate kinase (UniProt Q0TBG1)
Guanlyate kinase, sequence (Q0TBG1 whole entry): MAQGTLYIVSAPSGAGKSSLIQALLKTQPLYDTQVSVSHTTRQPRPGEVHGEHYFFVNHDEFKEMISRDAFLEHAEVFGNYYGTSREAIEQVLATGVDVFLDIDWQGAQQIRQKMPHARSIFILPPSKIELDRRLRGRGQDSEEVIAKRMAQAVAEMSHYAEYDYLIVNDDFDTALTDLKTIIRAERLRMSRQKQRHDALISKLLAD
Experimental: as §1

MurA = MurA (UniProt Q3YX52)
MurA, sequence (Q3YX52 whole entry): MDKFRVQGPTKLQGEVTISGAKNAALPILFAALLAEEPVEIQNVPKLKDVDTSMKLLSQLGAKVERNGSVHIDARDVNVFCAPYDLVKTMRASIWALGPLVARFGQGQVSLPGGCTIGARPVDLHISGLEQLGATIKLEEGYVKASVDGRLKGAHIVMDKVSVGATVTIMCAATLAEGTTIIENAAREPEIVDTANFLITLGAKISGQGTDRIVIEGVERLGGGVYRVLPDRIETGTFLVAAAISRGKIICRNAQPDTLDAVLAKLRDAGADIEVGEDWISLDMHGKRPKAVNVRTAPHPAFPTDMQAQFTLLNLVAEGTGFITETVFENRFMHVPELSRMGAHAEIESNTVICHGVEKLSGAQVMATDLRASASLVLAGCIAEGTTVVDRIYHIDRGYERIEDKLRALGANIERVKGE
Experimental: as §1

MurC = MurC (UniProt C4ZRI6)
MurC, sequence (C4ZRI6 whole entry, looked up): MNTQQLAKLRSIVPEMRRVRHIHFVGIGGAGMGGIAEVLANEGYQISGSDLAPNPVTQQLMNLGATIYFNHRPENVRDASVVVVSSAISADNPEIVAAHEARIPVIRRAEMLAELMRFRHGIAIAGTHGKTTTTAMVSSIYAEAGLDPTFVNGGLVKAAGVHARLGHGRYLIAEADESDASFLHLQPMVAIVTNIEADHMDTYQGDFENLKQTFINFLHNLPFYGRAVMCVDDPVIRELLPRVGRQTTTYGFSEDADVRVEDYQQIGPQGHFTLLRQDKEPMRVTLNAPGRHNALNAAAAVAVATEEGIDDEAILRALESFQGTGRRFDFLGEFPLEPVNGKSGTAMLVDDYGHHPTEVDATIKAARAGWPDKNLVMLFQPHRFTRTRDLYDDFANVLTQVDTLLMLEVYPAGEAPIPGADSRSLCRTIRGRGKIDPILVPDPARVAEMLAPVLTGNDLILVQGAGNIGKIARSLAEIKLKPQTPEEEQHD
Experimental: as §1

MurD = target: T1, MurD (UniProt P14900)
T1 sequence (whole entry): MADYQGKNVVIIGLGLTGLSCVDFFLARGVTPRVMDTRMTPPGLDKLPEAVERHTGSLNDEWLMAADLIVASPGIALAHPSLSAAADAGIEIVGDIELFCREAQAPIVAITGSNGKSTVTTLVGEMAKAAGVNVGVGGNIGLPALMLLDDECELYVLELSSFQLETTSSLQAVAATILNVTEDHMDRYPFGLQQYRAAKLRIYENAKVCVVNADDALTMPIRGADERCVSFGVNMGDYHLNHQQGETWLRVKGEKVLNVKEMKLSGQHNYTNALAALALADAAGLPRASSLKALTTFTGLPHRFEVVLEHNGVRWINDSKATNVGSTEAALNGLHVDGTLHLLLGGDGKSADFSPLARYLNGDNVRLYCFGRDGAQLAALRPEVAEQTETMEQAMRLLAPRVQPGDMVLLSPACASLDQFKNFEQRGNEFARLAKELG
Experimental: as §1

MurF = target: T2, MurF (UniProt P11880)
T2 sequence (whole entry): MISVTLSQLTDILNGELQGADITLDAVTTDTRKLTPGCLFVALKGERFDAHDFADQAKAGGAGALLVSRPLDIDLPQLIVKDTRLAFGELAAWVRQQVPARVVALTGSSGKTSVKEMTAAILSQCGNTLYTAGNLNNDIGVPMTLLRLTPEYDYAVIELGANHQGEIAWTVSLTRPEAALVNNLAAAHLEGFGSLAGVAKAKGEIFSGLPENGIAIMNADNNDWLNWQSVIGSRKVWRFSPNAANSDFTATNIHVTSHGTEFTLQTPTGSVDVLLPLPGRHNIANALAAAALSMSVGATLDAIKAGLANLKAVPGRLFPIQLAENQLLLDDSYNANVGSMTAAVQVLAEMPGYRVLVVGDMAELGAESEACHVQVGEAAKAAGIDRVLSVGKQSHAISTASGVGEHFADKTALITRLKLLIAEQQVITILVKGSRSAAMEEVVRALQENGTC
Experimental: as §1

RNA polymerase = test system: RNA polymerase
Experimental: as §1

Compound | relative enzymatic activity (DNA gyrase) | relative enzymatic activity (DNA helicase) | relative enzymatic activity (DNA ligase) | relative enzymatic activity (DNA polymerase) | relative enzymatic activity (DNA primase) | relative enzymatic activity (GlmU) | relative enzymatic activity (Guanlyate kinase) | relative enzymatic activity (MurA) | relative enzymatic activity (MurC) | relative enzymatic activity (MurD) | relative enzymatic activity (MurF) | relative enzymatic activity (RNA polymerase)
CCn1cc(C(=O)O)c(=O)c2cc(F)c(N3CCN(C(=S)Nc4cc(C(F)(F)F)ccc4Cl)CC3)cc21 | 0.0352 ± 0.05 | 0.303 ± 0.029 | 0.85 ± 0.036 | 0.51 ± 0.72 | 1.49 ± 0.75 | 1.03 ± 0.024 | 0.915 ± 0.081 | 0.654 ± 0.18 | 1.07 ± 0.069 | 0.629 ± 0.41 | 0.996 ± 0.24 | 1.17 ± 0.075
CN(C)[C@@H]1C(=O)[C@@H](C(N)=O)C(=O)[C@@]2(O)C(=O)[C@H]3C(=O)c4c(O)ccc(Cl)c4[C@@H](O)[C@H]3C[C@@H]12 | 1.05 ± 0.19 | 0.508 ± 0.1 | 0.858 ± 0.066 | 1.17 ± 0.28 | 0.754 ± 0.018 | 1.02 ± 0.063 | 0.831 ± 0.16 | 0.336 ± 0.14 | 1.009 ± 0.01 | 0.621 ± 0.42 | 0.975 ± 0.23 | 0.749 ± 0.19
O=C(O)P(=O)(O)O | 0.105 ± 0.15 | 0.549 ± 0.16 | 0.871 ± 0.14 | 0.703 ± 0.39 | 0.775 ± 0.04 | 1 ± 0.014 | 0.914 ± 0.092 | 0.79 ± 0.12 | 0.972 ± 0.058 | 0.6 ± 0.4 | 0.945 ± 0.24 | 0.8 ± 0.14
C=CC1=C(C(=O)O)N2C(=O)[C@@H](NC(=O)/C(=N\OCC(=O)O)c3csc(N)n3)[C@H]2SC1 | 0.321 ± 0.084 | 0.432 ± 0.089 | 0.941 ± 0.17 | 1.06 ± 0.23 | 0.662 ± 0.021 | 1.046 ± 0.0058 | 0.886 ± 0.1 | 0.0787 ± 0.0056 | 1.12 ± 0.017 | 0.606 ± 0.41 | 0.954 ± 0.18 | 0.822 ± 0.32
CC1COc2c(N3CCN(C)CC3)c(F)cc3c(=O)c(C(=O)O)cn1c23 (configuration not stated) | 0.0425 ± 0.06 | 0.698 ± 0.077 | 1.39 ± 0.046 | 1.3 ± 0.35 | 0.722 ± 0.2 | 1.1 ± 0.2 | 0.937 ± 0.12 | 0.757 ± 0.05 | 0.983 ± 0.042 | 0.584 ± 0.4 | 0.976 ± 0.2 | 1.16 ± 0.38
CC1CCC2(C)C(C=O)=CCCC2C1(C)CC1OC(O)C(=O)C12CO2 (configuration not stated) | 0.075 ± 0.11 | 0.688 ± 0.45 | 1.12 ± 0.035 | 1.15 ± 0.2 | 0.89 ± 0.017 | 1.008 ± 0.0078 | 0.956 ± 0.024 | 0.662 ± 0.12 | 0.933 ± 0.1 | 0.612 ± 0.41 | 0.577 ± 0.81 | 1.06 ± 0.13
C[C@H]1COc2c(C3(N)CC3)c(F)cc3c(=O)c(C(=O)O)cn1c23 | 0.0356 ± 0.05 | 0.447 ± 0.079 | 0.801 ± 0.074 | 0.5 ± 0.7 | 0.8435 ± 0.0058 | 0.995 ± 0.012 | 0.991 ± 0.021 | 0.619 ± 0.16 |  | 0.578 ± 0.38 | 0.946 ± 0.25 | 0.861 ± 0.087
CN(C)c1ccc(O)c2c1C[C@@H]1C[C@@H]3[C@@H](N(C)C)C(=O)C(C(N)=O)=C(O)[C@]3(O)C(=O)[C@H]1C2=O | 0.00646 ± 0.0091 | 0.123 ± 0.0035 | 0.699 ± 0.021 | 0.021 ± 0.0081 | 0.424 ± 0.027 | 0.655 ± 0.21 | 0.152 ± 0.014 | 0.0751 ± 0.025 |  | 0.665 ± 0.43 | 1.21 ± 0.043 | 0.00236 ± 0.0021
CN1CCN(c2c(F)cc3c(=O)c(C(=O)O)cn4c3c2SCC4)CC1 | 0.0039 ± 0.0055 | 0.623 ± 0.2 | 1.02 ± 0.03 | 1.21 ± 0.25 | 0.807 ± 0.022 | 0.952 ± 0.026 | 0.926 ± 0.19 | 0.7644 ± 0.0074 |  | 0.608 ± 0.44 | 0.899 ± 0.27 | 0.844 ± 0.023
Cc1cn([C@H]2C[C@H](N=[N+]=[N-])[C@@H](CO)O2)c(=O)[nH]c1=O | 0.52 ± 0.49 | 0.626 ± 0.26 | 0.932 ± 0.15 | 1.04 ± 0.19 | 0.733 ± 0.041 | 0.944 ± 0.04 | 0.885 ± 0.024 | 0.712 ± 0.092 |  | 0.491 ± 0.63 | 0.944 ± 0.18 | 0.778 ± 0.13
N[C@H]1CCN(c2nc3c(cc2F)c(=O)c(C(=O)O)cn3-c2ccc(F)cc2F)C1 | 0.206 ± 0.29 | 0.461 ± 0.041 | 0.91 ± 0.23 | 1.17 ± 0.24 | 0.774 ± 0.035 | 0.955 ± 0.026 | 0.852 ± 0.12 | 0.521 ± 0.22 |  | 0.586 ± 0.39 | 0.924 ± 0.25 | 0.929 ± 0.12
COC1=C(OC)C(=O)C(CCCCCCCCCC[P+](c2ccccc2)(c2ccccc2)c2ccccc2)=C(C)C1=O | ≤ 0 | 0.0205 ± 0.0027 | 0.705 ± 0.021 | 0.0027 ± 0.0017 | ≤ 0 | 0.155 ± 0.019 | ≤ 0 | 0.021 ± 0.0015 |  | 0.162 ± 0.074 | 0.211 ± 0.023 | 0.0008799 ± 4.6e-06
CC(C)(O/N=C(\C(=O)N[C@@H]1C(=O)N2C(C(=O)O)=C(C[n+]3ccccc3)CS[C@H]12)c1csc(N)n1)C(=O)O | 0.662 ± 0.56 | 0.577 ± 0.24 | 0.86 ± 0.088 | 1.1 ± 0.22 | 0.791 ± 0.01 | 1.01 ± 0.032 | 0.94 ± 0.075 | 0.0696 ± 0.019 |  | 0.613 ± 0.43 | 0.935 ± 0.24 | 0.829 ± 0.16
Cl.O=C1CC2(CCCC2)CC(=O)N1CCCCN1CCN(c2ncccn2)CC1 | 0.812 ± 0.33 | 0.485 ± 0.034 | 0.999 ± 0.1 | 1.05 ± 0.045 | 0.81 ± 0.029 | 1.03 ± 0.042 | 1 ± 0.013 | 0.865 ± 0.1 |  | 0.609 ± 0.44 | 0.97 ± 0.21 | 0.83 ± 0.039
CON=C(C(=O)N[C@@H]1C(=O)N2C(C(=O)OCOC(=O)C(C)(C)C)=C(C=Cc3scnc3C)CS[C@H]12)c1csc(N)n1 | 0.622 ± 0.19 | 0.322 ± 0.0034 | 0.899 ± 0.1 | 0.496 ± 0.7 | 0.83003 ± 0.00016 | 0.838 ± 0.01 | 0.842 ± 0.11 | 0.335 ± 0.12 |  | 0.147 ± 0.21 | 0.855 ± 0.25 | 0.945 ± 0.2
CC(C)[C@@H](CC[C@@H](C)[C@H]1CC[C@H]2[C@@H]3[C@H](O)C[C@H]4C[C@@H](NCCCNCCCCNCCCN)CC[C@]4(C)[C@H]3CC[C@]12C)OS(=O)(=O)O | 1.18 ± 0.2 | 0.0588 ± 0.066 | 0.674 ± 0.096 | 0.126 ± 0.02 | 0.419 ± 0.016 | 0.813 ± 0.091 | 0.334 ± 0.028 | 0.187 ± 0.029 |  | 0.59 ± 0.41 | 1.03 ± 0.027 | 0.146 ± 0.0049

From the supplement of paper PMC9446081
